# ChEMBL document CHEMBL3988442, “University of Dundee, Small-Polar-MMV Screening Library” (2021)
# Hit rate of the full screen: of about 85,000 compounds, about 440 (0.52%) showed an effect of 50% or more. For the sample, strong results were picked, then their nearest neighbours and some compounds at random.
# Assay: In vitro enzyme assay to detect hydrolysis of chlorophenol red-beta-D-[…] directly proportional to the number of Toxoplasma stably expressing beta-galactosidase
# Type: functional, organism-based, Toxoplasma gondii
# Design: scale not given: in the data most compounds retested in dose-response had high values
smiles,measurement,setting,value
NCC(=O)N1CCCC(CCc2ccc(F)c(F)c2)C1 (configuration not stated),Percent Effect,50 µM,39.41%
COC(=O)c1[nH]cc(-c2ccccc2)c1N,Percent Effect,50 µM,60.81%
CC(=O)N1CCCCCC1C1CCNCC1 (configuration not stated),Percent Effect,50 µM,-20.88%
COc1ccc(N2Cc3nc(N4CCCC4)ncc3C2=O)cc1Cl,Percent Effect,10 µM,-14.31%
CCN1CCc2nc(NC(=O)c3ccncc3)sc2C1,Percent Effect,50 µM,61.16%
CCNc1nc(-c2cccnc2)c(-c2ccnc(NCCO)n2)s1,Percent Effect,10 µM,32.17%
Cc1ncc(CN2CCOC(c3ccc(-c4cc[nH]n4)cn3)C2)s1 (configuration not stated),Percent Effect,10 µM,-16.2%
NC(=O)CCN1C(=O)CCC1=O,Percent Effect,50 µM,1.954%
Cc1n[nH]/c(=N\C(=O)c2csc(NC3CC3)n2)s1,Percent Effect,50 µM,37.81%
CSCC[C@H](N)C(=O)N(C)Cc1ncc(Cl)n1C,Percent Effect,50 µM,-3.024%
Cc1cc(C(=O)NCCc2noc(C3CC3)n2)[nH]n1,Percent Effect,50 µM,12.77%
CN1CC(NC(=O)CCC(=O)c2cccs2)CCC1=O (configuration not stated),Percent Effect,50 µM,-1.402%
O=C(NCCNc1ncccn1)C1CC(=O)N(Cc2ccccc2)C1 (configuration not stated),Percent Effect,10 µM,14.32%
NCC(O)c1ccncc1 (configuration not stated),Percent Effect,50 µM,1.266%
CC1CCCN(C(=O)c2cc(O)nc3ccccc23)C1 (configuration not stated),Percent Effect,50 µM,6.15%
O=C(c1ccc2c(c1)OCCCO2)N1CCCC(n2ccnc2)C1 (configuration not stated),Percent Effect,10 µM,-11.97%
CN(C)C(=O)CNC(CC(F)(F)F)c1ccc(Cl)cc1 (configuration not stated),Percent Effect,10 µM,0.885%
CCCOC(C)C(=O)NCCc1noc(CO)n1 (configuration not stated),Percent Effect,50 µM,-15.52%
O=C(Nc1ccc(Br)cn1)C1CCCNC1 (configuration not stated),Percent Effect,50 µM,56.99%
CNc1nnc(SCc2ncc(C)o2)s1,Percent Effect,50 µM,-1.305%
CC(C)(C)OC(=O)NCC1CC(N)C1 (configuration not stated),Percent Effect,50 µM,6.843%
OCc1ccccc1CC1CCNCC1,Percent Effect,50 µM,2.025%
COc1ccc(CN)c(F)c1,Percent Effect,50 µM,0.131%
c1ccc(-c2cc[nH]n2)nc1,Percent Effect,50 µM,-7.989%
N[C@@H]1CC[C@H](C(=O)NCc2csc(N3CCCC3)n2)C1,Percent Effect,50 µM,62.86%
COCC(C)NC(=O)CCn1cnc2sccc2c1=O (configuration not stated),Percent Effect,50 µM,-6.543%
CN(C)C(=O)c1ccc2ncnc(N3CCCC3)c2c1,Percent Effect,50 µM,-3.186%
C[C@@H]1CN(C(=O)c2csc(CN(C)C)n2)C[C@]1(C)O,Percent Effect,50 µM,11.61%
O=S(=O)(NCC1(O)CCOc2ccccc21)c1ccc(Cl)s1 (configuration not stated),Percent Effect,10 µM,4.661%
Cc1nc(C)c(CNC(=O)c2ccnnc2)s1,Percent Effect,50 µM,-0.5239%
Cc1nc(N2CCN(C(=O)c3ccncc3)CC2)c2c(n1)c(C)nn2C,Percent Effect,10 µM,77.24%
NC1CCN(C(=O)C2(c3cccc(F)c3)CC2)CC1,Percent Effect,50 µM,89.65%
Nc1cc(N2CCC(c3cc(Cc4ccccc4)n[nH]3)CC2)ccn1,Percent Effect,10 µM,67.3%
CNC(=O)[C@@H]1CCCN1,Percent Effect,50 µM,-5.087%
CN1CCC(c2n[nH]cc2-c2ccnc(N)c2)C1 (configuration not stated),Percent Effect,10 µM,-7.314%
CN(CC(C)(CO)CO)C(=O)Nc1cc(F)cc(F)c1,Percent Effect,10 µM,14.95%
CCN(CC)C(=O)C(C)NC(=O)c1cc(C#N)c[nH]1 (configuration not stated),Percent Effect,50 µM,-1.389%
CC(O)c1c(F)cccc1-n1cncn1 (configuration not stated),Percent Effect,50 µM,-28.05%
C[C@H](N)c1ccc(F)cc1OC(F)F,Percent Effect,50 µM,1.744%
CCCNC(=O)c1cc(-c2cnc(N3CCCC3)nc2)cn1C,Percent Effect,10 µM,59.81%
CN1CCCCC1CCC(=O)NCCc1ccncc1 (configuration not stated),Percent Effect,50 µM,15.39%
OCCN1CCN(c2ccc3nnnn3n2)CC1,Percent Effect,50 µM,0.916%
CCS(=O)(=O)CCC(=O)Nc1cccc(F)c1,Percent Effect,50 µM,5.162%
Cc1[nH]c2ccccc2c1-c1ccnc(NCCN2CCCCC2)n1,Percent Effect,10 µM,28.85%
Cn1ccc(C(=O)N2CCOc3ccccc32)cc1=O,Percent Effect,50 µM,-11.87%
COCCn1cc(CNC(=O)NCC(F)F)cn1,Percent Effect,50 µM,-9.663%
COCCNc1nc(-c2ccc(O)cc2O)cs1,Percent Effect,50 µM,0.3364%
COc1cccc(-c2noc(C3CCN(Cc4ccccc4F)C3)n2)c1.Cl (configuration not stated),Percent Effect,10 µM,11.37%
C1Cc2nc(CCNc3nc(C4CC4)nc4c3CCNCC4)sc2C1,Percent Effect,10 µM,77.67%
O=C(CNC1(CO)CCOCC1)Nc1cccc(F)c1,Percent Effect,50 µM,-18.29%
COc1cccc(CNCC2CCOC2)c1 (configuration not stated),Percent Effect,50 µM,52.55%
c1cnn(CCCNCCCn2cccn2)c1,Percent Effect,50 µM,0.4357%
Cc1cccc(CNC(=O)C2CCCCC(=O)N2)c1 (configuration not stated),Percent Effect,50 µM,-7.628%
CCn1nc(C)c2nc(C(C)C)nc(NCc3ccccn3)c21,Percent Effect,10 µM,23.92%
c1cncc(CCNCc2cccc3c2OCCO3)c1,Percent Effect,50 µM,-5.823%
COCc1cccc(C(=O)Nc2ccncc2)c1,Percent Effect,50 µM,-8.978%
CCCn1cc(-c2ccnc(NC3CCc4ccccc4C3)n2)c(C)n1 (configuration not stated),Percent Effect,10 µM,39.11%
CCC(C)NC(=O)c1cnn(-c2ccccc2)c1 (configuration not stated),Percent Effect,50 µM,-7.328%
COC(=O)c1cnc2[nH]nc(C)c2c1,Percent Effect,50 µM,55.45%
CCc1nnc(Nc2cc(C)nc(C3CCN(c4cnccn4)C3)n2)s1 (configuration not stated),Percent Effect,10 µM,9.302%
CSCCCN1CCN(C(=O)c2ccc[nH]2)CC1,Percent Effect,50 µM,-8.697%
Cc1noc(NC(=O)c2ccc(F)cc2)n1,Percent Effect,10 µM,-4.949%
CCc1cc(N[C@@H]2C[C@H]3CC[C@@H]2C3)n2nccc2n1,Percent Effect,10 µM,9.168%
CN1CCCN(C(=O)c2ccc(N(C)C)cc2F)CC1,Percent Effect,50 µM,-3.403%
Cc1nc2c(c(NCCc3nc4c(s3)CCCC4)n1)CCNCC2,Percent Effect,10 µM,-0.699%
Nc1nnc(SCc2ccc(Cl)s2)[nH]1,Percent Effect,50 µM,56.64%
N#Cc1ccc(CN)c(F)c1,Percent Effect,50 µM,29.17%
CCn1c(NCc2ccccc2)nc2c(C)nn(C)c2c1=O,Percent Effect,10 µM,72.53%
COCC(C)S(=O)(=O)N1CCCCC1 (configuration not stated),Percent Effect,50 µM,6.357%
COCC(=O)N1CCN(CCC(C)C)CC1,Percent Effect,50 µM,7.319%
Cc1cc(NC(=O)c2ccc(S(C)(=O)=O)cc2)no1,Percent Effect,50 µM,1.537%
N#Cc1ccc(NCc2cccc(OCC3CCCO3)c2)nc1 (configuration not stated),Percent Effect,10 µM,-17.65%
Cc1ccc(CN(CCO)C(=O)c2cscn2)cc1,Percent Effect,50 µM,-0.4723%
Oc1cc(C2CCCN(Cc3cccs3)C2)nc(-c2ccccn2)n1 (configuration not stated),Percent Effect,10 µM,33.79%
CC(=O)Nc1ncc(S(=O)(=O)Nc2cccc(C)c2)s1,Percent Effect,10 µM,60.94%
CCc1nc(NCC(=O)N2CCOCC2)c2c(n1)c(C)nn2CC,Percent Effect,10 µM,-2.271%
CCC(C)C(=O)Nc1ccc(C(=O)N2CCCC2)cc1 (configuration not stated),Percent Effect,50 µM,-4.343%
COc1ccccc1CNC(=O)C1=NN(c2ccc(C)cc2)C(=O)CN1,Percent Effect,10 µM,57.58%
O=C(NCC1(O)CCNC1)c1ccc(F)c(O)c1 (configuration not stated),Percent Effect,50 µM,-8.112%
COCc1ccc(C(=O)N2CCN(CCS(C)(=O)=O)CC2)cc1,Percent Effect,10 µM,-0.2262%
NCCc1cc(-c2ccncc2)[nH]n1,Percent Effect,50 µM,52.85%
CNS(=O)(=O)c1ncccc1N,Percent Effect,50 µM,-16.66%
CCOCCC(=O)Nc1ccnn1-c1ccc(Cl)cc1,Percent Effect,10 µM,-1.702%
COc1ncccc1-c1csc(NCCSC)n1,Percent Effect,50 µM,98.47%
CC(CCNC(=O)CCc1cccnc1)n1ccnc1 (configuration not stated),Percent Effect,50 µM,-1.131%
NS(=O)(=O)CC1CCN(C(=O)Nc2ccccc2)CC1,Percent Effect,50 µM,13.92%
O=S(=O)(c1ccc2c(c1)OCCO2)N1CCCNCC1,Percent Effect,50 µM,3.594%
CCn1nc(C)c2nc(C)nc(NCCCn3cccn3)c21,Percent Effect,10 µM,20.67%
NCC(O)c1ccc(-c2ccccc2)cc1 (configuration not stated),Percent Effect,50 µM,100.3%
Cc1ccc(CN(C)C(=O)CN2CCCC(Cn3cncn3)C2)cc1 (configuration not stated),Percent Effect,10 µM,-19.93%
O=S1(=O)CCC(NC2CCNCC2)C1 (configuration not stated),Percent Effect,50 µM,0.6188%
O=C(NCCO)Nc1nc2ccccc2s1,Percent Effect,50 µM,9.255%
Cc1ccc(OCCNC(=O)CN2CSCC2=O)cc1,Percent Effect,50 µM,-3.002%
CCc1cc(N2CCCC(CN)C2)n2nccc2n1 (configuration not stated),Percent Effect,50 µM,8.07%
CC1CCCCN1C(=O)NCCNC(=O)c1ccn[nH]1 (configuration not stated),Percent Effect,50 µM,-2.19%
CC(C1CCN(Cc2c[nH]cn2)CC1)N1CCCC1 (configuration not stated),Percent Effect,50 µM,21.18%
Cc1nc(-c2ccc(F)cc2)cc(C2CCNCC2)n1,Percent Effect,10 µM,1.268%
CN(C)S(=O)(=O)N1CCCC1c1ccsc1 (configuration not stated),Percent Effect,50 µM,2.745%
CC(C)CC(=O)N1CC[C@H]2N(C)CC[C@@]2(C(=O)Nc2ccccc2)CC1.O=C(O)C(F)(F)F,Percent Effect,10 µM,95.11%
O=C(NCc1c[nH]nn1)C1(Cc2ccccc2)CCC1,Percent Effect,50 µM,-1.868%
CC(C)(CC1CCCNC1)C(N)=O (configuration not stated),Percent Effect,50 µM,7.36%
NC(=O)OCCNC(=O)c1occc1Br,Percent Effect,50 µM,5.554%
NC(=O)Cc1ccc(-c2ccc(C(N)=O)c(Cl)c2)cc1,Percent Effect,50 µM,-4.393%
Cc1ccc(CN2CCCn3c(nc(Cn4ccnc4)cc3=O)C2)o1,Percent Effect,10 µM,95.97%
CCn1cc(CN(C)S(=O)(=O)c2ccc(Cl)cc2)cn1,Percent Effect,10 µM,4.304%
CCCc1nc2c(c(C)c(C)n2Cc2cccnc2)c(N)c1CC,Percent Effect,10 µM,33.67%
COC(=O)c1cccc(NS(=O)(=O)c2cnc(NC(C)=O)s2)c1,Percent Effect,10 µM,-3.347%
CSC(C)C(=O)Nc1ccc(Cl)c(C(=O)N(C)C)c1 (configuration not stated),Percent Effect,50 µM,8.458%
CC(=O)NCc1cccc(OCc2ccccn2)c1,Percent Effect,50 µM,53.39%
CC1COCCN1CCNS(C)(=O)=O (configuration not stated),Percent Effect,50 µM,-4.94%
CNCc1ccc(N)nc1,Percent Effect,50 µM,63.11%
COC(=O)c1snc(-c2ccccc2)c1N,Percent Effect,50 µM,3.849%
CCCNC(=O)CCNC(=O)Nc1cc(C)cc(C)n1,Percent Effect,50 µM,12.25%
CCC(CNC(=O)c1ccoc1)N1CCCC1 (configuration not stated),Percent Effect,50 µM,9.191%
N#Cc1ccc(S(=O)(=O)N2CCCO2)c(Cl)c1,Percent Effect,50 µM,6.897%
CCC(C)N(CC(=O)OC)Cc1nccn1C (configuration not stated),Percent Effect,50 µM,1.211%
CC(=O)Nc1ccc(-n2cncn2)nc1,Percent Effect,50 µM,-6.105%
Cc1ccc(Br)c(NCC(=O)N2CCOCC2)c1,Percent Effect,50 µM,6.776%
OCCNc1nccc(-c2c[nH]nc2-c2ccncc2)n1,Percent Effect,10 µM,-1.451%
CC(=O)NCCCc1nc2ccccc2n1C,Percent Effect,50 µM,-0.2926%
OCc1cnc2c(F)cccc2c1,Percent Effect,50 µM,-7.989%
CC(C)N1CCCN(c2nc(-c3cccnc3)nc3c2cnn3C)CC1,Percent Effect,10 µM,55.95%
